Drawing on PubChem BioAssay (NCI), this text covers growth for seven molecules.

The panel holds about 83,000 compounds, 20% with a hit somewhere; the sample as a whole holds those more often.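 A percent growth of 40 corresponds to 60% growth inhibition; 0 means no net growth; -100 means all cells died. Active threshold: below 10.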 A number with no mark means an inactive call. Calls of active or inactive are those of the source.

Among the test systems are SK-MEL-2 melanoma; EKVX NSCLC; SN12C renal; UO-31 renal; TK-10 renal; ACHN renal; CAKI-1 renal; A498 renal; CCRF-CEM leukemia; MOLT-4 leukemia; RPMI-8226 leukemia; OVCAR-8 ovarian; OVCAR-5 ovarian; OVCAR-4 ovarian; SK-OV-3 ovarian; IGROV1 ovarian; OVCAR-3 ovarian; HS 578T breast; NCI/ADR-RES ovarian; SR leukemia.
Common to all, as to experiment: NCI-60 one-dose screen, 48 h (100 = growth as untreated, 0 = no growth, -100 = all killed)
What all share (settings): 10 µM unless noted

Turning to `COc1ccc(/C=C(\C#N)C(=O)Nc2cccc(Nc3nc(SC)nc(-c4cccc([N+](=O)[O-])c4)c3C#N)c2)cc1OC`, the growth in the assay with SK-MEL-2 melanoma was 113%; with EKVX NSCLC, 88.2%; in the assay with SN12C renal it was 96.5%; with UO-31 renal, 88.3%; in the assay on TK-10 renal, 176%; in the assay with ACHN renal, 93.8%. Besides, the growth in the assay with CAKI-1 renal is 92.7%; in the assay on A498 renal, 102%; with CCRF-CEM leukemia it was 87.7%; in the assay on MOLT-4 leukemia, 93.1%; in the assay with RPMI-8226 leukemia, 83.8%; in the assay on OVCAR-8 ovarian it was 102%. Also, the growth with OVCAR-5 ovarian is 96.6%; in the assay on OVCAR-4 ovarian, 91.1%; with SK-OV-3 ovarian it was 99%; in the assay on IGROV1 ovarian, 74.7%; with OVCAR-3 ovarian, 112%; in the assay on HS 578T breast it was 104%. The growth in the assay on NCI/ADR-RES ovarian was 104%.

As to `OC(c1cc2cc(Cl)c(Cl)cc2c2cc(C(F)(F)F)ccc12)C1CCCCN1` (stereo not drawn), the growth in the assay on SK-MEL-2 melanoma was -54.2% (active); in the assay with EKVX NSCLC, -24.8% (active); in the assay with SN12C renal it was -73.2% (active); in the assay on UO-31 renal, -74.2% (active); with TK-10 renal, -75.2% (active); in the assay with ACHN renal, -82.5% (active). In addition, the growth with CAKI-1 renal is -46.4% (active); in the assay on A498 renal, 48.1%; with CCRF-CEM leukemia it was -45% (active); with MOLT-4 leukemia it was -60.3% (active); with SR leukemia it was -59.9% (active); with RPMI-8226 leukemia it was -37.1% (active). In addition, the growth with OVCAR-8 ovarian is -71.3% (active); with OVCAR-5 ovarian, -41.6% (active); with SK-OV-3 ovarian, 34%; in the assay on IGROV1 ovarian, -64.9% (active); in the assay with OVCAR-3 ovarian, -90.3% (active); in the assay on HS 578T breast, -50.4% (active). The growth in the assay on NCI/ADR-RES ovarian was -79.1% (active).

For `CN(C)S(=O)(=O)c1ccc(S(=O)(=O)Nc2cccc(Cl)c2N2CCCCC2)cc1`, the growth was 73.8% with SK-MEL-2 melanoma; 68.2% with EKVX NSCLC; 83% with SN12C renal; 72.7% in the assay with UO-31 renal; 102% with TK-10 renal; 75.3% in the assay with ACHN renal. Also, the growth in the assay with CAKI-1 renal is 31.6%; in the assay on A498 renal it was 103%; in the assay with CCRF-CEM leukemia it was 75%; in the assay with MOLT-4 leukemia it was 68.9%; with RPMI-8226 leukemia it was 48%; in the assay with OVCAR-8 ovarian it was 92%. Also, the growth in the assay on OVCAR-5 ovarian is 89.4%; in the assay with OVCAR-4 ovarian it was 68.2%; with SK-OV-3 ovarian it was 98.3%; in the assay on IGROV1 ovarian, 82.5%; in the assay with OVCAR-3 ovarian it was 90.6%; in the assay on HS 578T breast, 91.8%. In the assay on NCI/ADR-RES ovarian, the growth is 76.6%.

With `Cc1nc2c3c(-c4ccccc4)c(-c4ccccc4)oc3ncn2n1`, the growth in the assay with SK-MEL-2 melanoma is 101%; in the assay with EKVX NSCLC it was 88.9%; in the assay on SN12C renal it was 96.5%; in the assay on UO-31 renal, 83.9%; with TK-10 renal, 108%; with ACHN renal, 94.6%. For the same molecule, the growth in the assay on CAKI-1 renal was 88.6%; in the assay on A498 renal it was 67.9%; with CCRF-CEM leukemia, 96.7%; in the assay on MOLT-4 leukemia it was 89.9%; with RPMI-8226 leukemia, 92.7%; in the assay with OVCAR-8 ovarian, 97.3%. The growth in the assay with OVCAR-5 ovarian was 95.4%; in the assay on OVCAR-4 ovarian, 83%; with SK-OV-3 ovarian, 93%; in the assay on IGROV1 ovarian, 94.7%; in the assay on OVCAR-3 ovarian, 111%; in the assay on HS 578T breast, 95.8%. The growth in the assay on NCI/ADR-RES ovarian is 94.1%.

With `O=C(N/N=C/c1c[nH]c2ccccc12)c1cc(-c2ccccc2)on1`, the growth in the assay with SK-MEL-2 melanoma is 101%; with EKVX NSCLC, 87.9%; with SN12C renal, 92.3%; in the assay with UO-31 renal, 60.7%; with TK-10 renal, 125%; with ACHN renal it was 87.6%. In addition, the growth is 69.7% in the assay on CAKI-1 renal; 78.6% with A498 renal; 46.1% in the assay on CCRF-CEM leukemia; 69.5% in the assay on MOLT-4 leukemia; 90% with RPMI-8226 leukemia; 102% with OVCAR-8 ovarian. The growth was 97.5% with OVCAR-5 ovarian; 85.6% in the assay on OVCAR-4 ovarian; 91% in the assay with SK-OV-3 ovarian; 87.2% in the assay on IGROV1 ovarian; 103% in the assay with OVCAR-3 ovarian; 94.4% in the assay with HS 578T breast. Further, the growth in the assay on NCI/ADR-RES ovarian was 84.3%.

With `O=c1c2c3c(sc2nc(N/N=C/c2cn(-c4ccccc4)nc2-c2ccc(Cl)cc2)n1Cc1ccccc1)CCCC3`, the growth is 103% in the assay with SK-MEL-2 melanoma; 106% with EKVX NSCLC; 127% in the assay with SN12C renal; 95.9% with UO-31 renal; 129% in the assay with TK-10 renal; 117% in the assay with ACHN renal. Besides, the growth was 98.9% in the assay with CAKI-1 renal; 112% with A498 renal; 109% with CCRF-CEM leukemia; 22% in the assay on MOLT-4 leukemia; 119% in the assay on RPMI-8226 leukemia; 98.2% in the assay with OVCAR-8 ovarian. In addition, the growth was 121% in the assay on OVCAR-5 ovarian; 109% with OVCAR-4 ovarian; 102% in the assay with SK-OV-3 ovarian; 92.4% in the assay on IGROV1 ovarian; 106% in the assay on OVCAR-3 ovarian; 94.2% with HS 578T breast. Further, in the assay on NCI/ADR-RES ovarian, the growth is 108%.

For the molecule `Cc1cn2c(/C=C3/C(=O)Nc4c3ccc3ccccc43)c(C(F)(F)F)nc2s1`, the growth in the assay on SK-MEL-2 melanoma is 20%; in the assay on EKVX NSCLC it was 44.4%; in the assay with SN12C renal it was 38.2%; with UO-31 renal it was 34.7%; in the assay on TK-10 renal, 36.3%; in the assay with ACHN renal, 48.5%. Also, the growth is 34.3% in the assay with CAKI-1 renal; 0.919% (active) in the assay with A498 renal; 16.4% in the assay with CCRF-CEM leukemia; 35.1% with MOLT-4 leukemia; 8.46% (active) in the assay on SR leukemia; 14.7% with RPMI-8226 leukemia. In addition, the growth in the assay with OVCAR-8 ovarian is 27.7%; with OVCAR-5 ovarian, 43.4%; in the assay on OVCAR-4 ovarian, 51.3%; in the assay with IGROV1 ovarian, 42.1%; in the assay with OVCAR-3 ovarian, -1.83% (active); with HS 578T breast it was 16.5%. Further, the growth with NCI/ADR-RES ovarian was 5.22% (active).
